# Experimental data published in paper PMC4336329 (PLoS ONE, 2015).
# About 14,000 (4.5%) of roughly 310,000 compounds showed an effect of 50% or more. Effects have a minus sign here. The sample as a whole holds a higher share of strong results than the screen did.
# Molecular target: human ether-à-go-go-related gene (hERG) potassium channel (human, UniProt Q12809)
# Assay: primary screen, population patch clamp on CHO cells stably expressing hERG; higher = less effect of the substance
# 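Note: peak tail current of the secondary pulse compared with the same well before compound.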
# human ether-à-go-go-related gene (hERG) potassium channel, sequence (Q12809 whole entry, looked up): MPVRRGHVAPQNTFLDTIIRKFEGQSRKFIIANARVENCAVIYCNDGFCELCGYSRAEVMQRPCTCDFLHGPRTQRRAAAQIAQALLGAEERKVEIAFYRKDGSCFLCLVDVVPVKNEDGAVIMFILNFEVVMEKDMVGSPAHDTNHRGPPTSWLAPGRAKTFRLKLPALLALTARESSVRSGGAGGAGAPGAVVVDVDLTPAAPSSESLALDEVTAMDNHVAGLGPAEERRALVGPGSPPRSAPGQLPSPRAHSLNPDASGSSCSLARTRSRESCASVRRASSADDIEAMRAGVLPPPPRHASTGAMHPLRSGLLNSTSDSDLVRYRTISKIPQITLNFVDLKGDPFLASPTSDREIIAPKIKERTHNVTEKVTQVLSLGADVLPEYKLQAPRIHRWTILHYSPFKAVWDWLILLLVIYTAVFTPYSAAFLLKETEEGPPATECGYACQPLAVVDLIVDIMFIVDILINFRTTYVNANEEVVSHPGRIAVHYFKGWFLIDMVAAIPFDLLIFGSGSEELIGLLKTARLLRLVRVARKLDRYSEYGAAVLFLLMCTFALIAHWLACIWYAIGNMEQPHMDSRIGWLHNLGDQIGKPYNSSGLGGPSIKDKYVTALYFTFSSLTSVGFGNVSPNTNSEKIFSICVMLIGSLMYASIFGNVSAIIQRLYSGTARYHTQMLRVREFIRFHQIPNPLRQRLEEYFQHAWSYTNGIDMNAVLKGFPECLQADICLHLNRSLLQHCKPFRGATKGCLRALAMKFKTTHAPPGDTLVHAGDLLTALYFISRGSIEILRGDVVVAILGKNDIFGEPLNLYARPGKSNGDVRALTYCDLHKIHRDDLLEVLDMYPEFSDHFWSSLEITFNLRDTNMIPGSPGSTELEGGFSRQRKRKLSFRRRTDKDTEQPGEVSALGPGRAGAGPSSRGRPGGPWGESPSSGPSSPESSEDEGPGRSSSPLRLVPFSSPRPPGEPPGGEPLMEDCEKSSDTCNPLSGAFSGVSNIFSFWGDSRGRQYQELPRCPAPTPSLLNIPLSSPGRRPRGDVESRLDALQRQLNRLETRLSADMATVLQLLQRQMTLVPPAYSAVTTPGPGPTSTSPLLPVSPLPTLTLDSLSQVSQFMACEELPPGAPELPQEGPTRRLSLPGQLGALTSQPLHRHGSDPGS
row,SMILES,"hERG current change (%, negative = inhibition) at 10uM"
1,CCCS(=O)(=O)N1CCC(C(=O)NCCN2CCCC2)CC1,-7.65%
2,Cl.OC(COc1c(F)cc(Br)cc1F)CN1CCc2ccccc2C1 (stereo not shown),-72.2%
3,O=C(NCc1cccnc1)NC(=O)c1ccc(Cl)cc1,3.09%
4,CCCCCCn1c(=O)c(C(=O)Nc2cnccn2)c(O)c2ccccc21,1.2%
5,COc1cccc(OCCOc2ccc(/C=C3/SC(=S)NC3=O)cc2)c1,23%
6,CCN1CCN(C(=O)c2ccc3nc(-c4ccccc4)c(-c4ccccc4)nc3c2)CC1,-17.4%
7,COc1ccc(NC(=O)N(Cc2ccc(C)cc2)Cc2cccnc2)c(OC)c1,-10.6%
8,CCc1nnc(NC(=O)CSc2nnc(-c3ccoc3C)n2-c2ccc(C)cc2)s1,-26.4%
9,COc1ccc(CNC(=O)CN(C)Cc2ccc(SC)cc2)cc1,-65.2%
10,COc1ccc(OC)c(-n2c(CN3CCC(C(N)=O)CC3)nc3ccccc3c2=O)c1,-0.126%
11,CCn1cc(C(=O)NCc2cccc(F)c2)c(=O)c2cc(F)c(N3CCN(C(=O)c4ccco4)CC3)cc21,-21%
12,CCOC(=O)C1=C(C)NC(=O)CC1c1ccccc1 (stereo not shown),-0.777%
13,O=C(CN1C(=O)CSCC1=O)Nc1ccc2c(c1)OCO2,16.2%
14,COc1ccc(-c2cc(-c3n[nH]c(=S)n3-c3ccccc3Cl)[nH]n2)cc1,13.5%
15,O=C(C[n+]1ccc(C(=O)N/N=C/c2ccc(Cl)cc2Cl)cc1)c1ccccc1.[Br-],-74.8%
16,O=C(NCc1ccc(F)cc1)c1ccncc1,13.7%
17,COc1ccc2[nH]c3c(=O)n(Cc4ccncc4)cnc3c2c1,-11%
18,COc1cccc(N2CCN(c3ccc4nnc(CCC(=O)N5CCN(C)CC5)n4n3)CC2)c1,-1.62%
19,CCOc1ccccc1N1CC(C(=O)N(C)Cc2cccnc2)CC1=O (stereo not shown),15%
20,CCN1CCN(C(c2ccccc2)c2nnnn2Cc2ccc3c(c2)OCO3)CC1.Cl (stereo not shown),-39.1%
21,Cc1c(Cl)c([N+](=O)[O-])nn1CCCC(=O)Nc1cccnc1,-2.96%
22,CCN(CC)S(=O)(=O)c1ccc(C(=O)OCC(=O)NCCN2C(=O)CSC2=O)cc1,-14.4%

row,SMILES,"hERG current change (%, negative = inhibition) at 10uM"
1,Cc1c(C(=O)N2CCN(c3ccccn3)CC2)sc2ncnc(N3CCOCC3)c12,-59%
2,O=C(CSc1ccccc1)NCC1(N2CCOCC2)CCCCC1,-19%
3,CC(=O)Oc1ccc(/C=N/NC(=O)C2CCCN2S(=O)(=O)c2ccc(Cl)cc2)cc1 (stereo not shown),-28.1%
4,N#Cc1nc(COc2ccccc2)oc1N1CCOCC1,-19.6%
5,COc1ccc(OC)c(NC(=O)CSc2ccc3nnc(-c4ccccn4)n3n2)c1,-69%
6,Cc1ccc(S(=O)(=O)c2cc3c(=O)n4ccccc4nc3n(Cc3ccco3)c2=N)cc1,-11.2%
7,CCCCc1c(O)nc(SCCN(C)C)n(-c2ccccc2)c1=O,10.1%
8,Cl.OCCCCNCc1ccc(OCc2ccccc2Cl)cc1,-15.9%
9,CN(C)S(=O)(=O)c1ccc(NC(=O)CSc2nc3ccccc3n2-c2ccccc2)cc1,24.2%
10,O=C(Cc1ccccn1)c1ccc(Cl)cc1,17%
11,NC(=O)c1cc2cc(Br)ccc2oc1=NCc1ccccc1,10.4%
12,COc1ccc(C[C@@H]2CN3C(=NC[C@@H]3C)N2CCNC(=O)c2ccc(C)c(Br)c2)cc1,-71.4%
13,S=C(NCc1ccco1)Nc1cccc(Cl)c1Cl,-3.13%
14,CC(=O)c1ccc2c(c1)OCCOCCOCCOCCO2,-49.3%
15,CCc1ccc(-c2csc(NC(=O)c3cccnc3)n2)cc1,-3.93%
16,CCOC(=O)N1CCc2c(sc(NC(=O)c3ccc(S(=O)(=O)N4CCCC4)cc3)c2C#N)C1,19.3%
17,CCOc1ccc2nc(SC3CC(=O)N(c4ccc(C)cc4)C3=O)sc2c1 (stereo not shown),-6.29%
18,CCC(C)CCN1C(N(C)C)=NC[C@@H]1Cc1ccccc1 (stereo partly shown),-22.5%
19,Cc1ccc(S(=O)(=O)N2CCN(C(=O)CCC(=O)NC3CCCc4ccccc43)CC2)cc1 (stereo not shown),-17.3%
20,Cc1ccc2c(c1)N(CCC(=O)NCCCN1CCCC1)C(=O)CO2,12.7%
21,CC(NC(=O)C(=O)NCCN1CCN(C(=O)c2ccc([N+](=O)[O-])cc2)CC1)c1ccccc1 (stereo not shown),-75.1%
